Test results taken from PubChem BioAssay.
“And” between values parts separate entries of the source, which are not always exact repeats. Identical values can stand only once. Inconclusive results are not listed. For part of these data: Entries with a potency or affinity are not part of this list. The source made the active and inactive calls. Unless noted, the rule behind the calls is not given here.

What was measured:
[1] = hESC survival regulators, cell-based (AID 493140); conditions: human embryonic stem cell survival screen; stronger effect = higher value;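 note: cells exposed to compounds for four days before counting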
[2] = tested on: Aerobactin synthetase IucA (Klebsiella pneumoniae); test: IucA aerobactin synthetase inhibitors, biochemical, Tocris library, absorbance (AID 1345561); conditions: purified IucA enzyme assay, absorbance (OD) read-out; stronger effect = lower value;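 tested at 8 µM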;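 note: 100% = enzyme without compound and 0% = no enzyme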
F380Y/beta1 = test: modulators of BK channel variants, profiling panel, selectivity assay, cell-based, U2OS BacMam, thallium flux, beta subunits (AID 1259406;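 active = thallium flux through the channel raised or lowered by more than 3 SD from vehicle-only wells, actives on both sides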;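 note: initial slope of Thallos dye fluorescence rise after thallium is added; log ratio against the mean of 0.3% DMSO vehicle wells on the same plate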); conditions: at 30 µM
F380Y/beta4 = test: as above; conditions: at 30 µM
R275C/beta4 = test: as above; conditions: at 30 µM
R275C/Slo1WT/beta2 = test: as above; conditions: at 30 µM
[3] = circadian clock period modulators, cell-based, LOPAC library, luminescence reporter (AID 2774); conditions: circadian reporter cells, at 7 µM, actives lie on both sides;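 note: values are relative to mean of DMSO wells on each plate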
[4] = tested on: Hepatitis C virus NS3 helicase; test: HCV NS3 helicase inhibitors, primary screen, biochemical, fluorescence polarization, LOPAC1280 library (AID 687035; in the data active = inhibition above about 37%); conditions: Purified HCV NS3 helicase, Cy5-dT15 ssDNA binding fluorescence polarization; stronger effect = higher value; concentration not given here
[5] = Cy5 fluorescence quenching or enhancement artefacts, artefact control for HCV NS3 helicase inhibitor project, biochemical, LOPAC1280 (AID 687037); conditions: Cy5-DNA-NS3h complex fluorescence interference counterscreen
[6] = phospholipid biosynthesis inhibitors in animal cells, primary screen, cell-based, LOPAC library, screen 4 (AID 1347384); conditions: phospholipid biosynthesis inhibition screen, at 10 µM
[7] = tested on: Neuropilin-2 / VEGF-C interaction (human); test: inhibitors of NRP2–VEGF-C binding, biochemical, microplate binding format, z-score (AID 743281); conditions: microplate NRP2/VEGF-C binding assay; stronger effect = lower value
[8] = modifiers of HSF1 nuclear foci, imaging, Selleck Cancer Library (AID 1347162; in the data active = plate-normalised HSF1 focus index below about 0.46); conditions: human cells, at 10 µM; SSMD: measured here: HSF1 foci SSMD mean; cell count: measured here: cell number; plate-normalised HSF1 focus index: stronger effect = lower value
[9] = polyglutamine-triggered caspase-3 activation inhibitors, cell-based (AID 1583); conditions: polyglutamine-induced caspase-3 activation, cell assay; stronger effect = higher value;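 tested at 10 µM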
[10] = suppressors of polyQ aggregation in yeast, 75Q-TubU reporter (AID 1593); conditions: Yeast 75Q polyglutamine aggregation reporter
[11] = rescue of polyQ-huntingtin neuronal dysfunction in worms, whole organism, C. elegans mechanosensory neurons, N-terminal huntingtin (AID 1599); conditions: touch response, stronger effect = higher value
[12] = inhibitors of mitochondrial cytochrome c release, biochemical, purified mitochondria (AID 1603); conditions: stronger effect = lower value;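 note: mouse liver mitochondria challenged with calcium chloride; signal normalized to the plate average as 100%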
[13] = inhibitors of polyQ protein aggregation (AID 1604); conditions: polyglutamine-induced protein aggregation inhibition assay; stronger effect = higher value; tested at 2.5 µM
[14] = enhancers of glutamate uptake in motor neurons, MN-1 cell line (AID 1612); conditions: MN-1 motor neuron cells, stronger effect = higher value;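 note: tested at 1 µM final; 0% = mean of DMSO vehicle wells on each plate; positive means more glutamate uptake than control and negative means less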
[15] = suppressors of polyglutamine aggregation in yeast, 75Q-TubH (AID 1616); conditions: S. cerevisiae 75Q-TubH polyglutamine aggregation suppression; stronger effect = higher value
[16] = growth inhibition of DIPG glioma cells, dose response, cell-based, JHH-DIPG-1, MIPE4.0, CellTiter-Glo, qHTS (AID 1347062; cut-off not given, nearly all actives have AC50 up to about 27 µM;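 for AC50: cells exposed to compound for two days before readout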); conditions: JHH-DIPG-1 viability, CellTiter-Glo ATP luminescence

CC(C)[N+]1(C)C2CCC1CC(OC(=O)C(CO)c1ccccc1)C2 (centres undefined)
survival [1]: 16.6 (inactive)
remaining activity [2]: 98.6% (inactive)
log fold change Tl+ flux (F380Y/beta1): 0.0263 (inactive)
log fold change Tl+ flux (F380Y/beta4): 0.0435 (inactive)
log fold change Tl+ flux (R275C/beta4): 0.0153 (inactive)
log fold change Tl+ flux (R275C/Slo1WT/beta2): -0.0119 (inactive)

CCCC1O[C@@H]2C[C@H]3[C@@H]4CCC5=CC(=O)C=C[C@]5(C)[C@H]4[C@@H](O)C[C@]3(C)[C@]2(C(=O)CO)O1 (some centres undefined)
period change [3]: -0.26 h (inactive)
survival [1]: 0.833 (inactive)
inhibition [4]: -5% (inactive)
fluorescence ratio (interference) [5]: 0.9 (inactive)
remaining activity [2]: 98.4% (inactive) and 108% (inactive)
outcome [6]: inactive
log fold change Tl+ flux (F380Y/beta1): 0.126 (active)
log fold change Tl+ flux (F380Y/beta4): 0.0417 (inactive)
log fold change Tl+ flux (R275C/beta4): 0.1 (inactive)
log fold change Tl+ flux (R275C/Slo1WT/beta2): -0.0145 (inactive)

O=C(O[C@@H]1Cc2c(O)cc(O)cc2O[C@@H]1c1cc(O)c(O)c(O)c1)c1cc(O)c(O)c(O)c1
z-score [7]: 2.31 (inactive)
SSMD [8]: 0.931
cell count [8]: 6910
plate-normalised HSF1 focus index [8]: 1.03 (inactive)

Cn1cc[nH]c1=S
inhibition [9]: 14.9%
score [10]: 1.43
rescue above control [11]: -4.12
cytochrome c release ratio [12]: 1.1
inhibition of aggregation [13]: 48%
glutamate uptake change [14]: -2.61%
aggregation suppression score [15]: 1.46
survival [1]: 1.42 (inactive)
log fold change Tl+ flux (F380Y/beta1): -0.0456 (inactive)
log fold change Tl+ flux (F380Y/beta4): 0.0112 (inactive)
log fold change Tl+ flux (R275C/beta4): 0.0185 (inactive)
log fold change Tl+ flux (R275C/Slo1WT/beta2): 0.019 (inactive)

CCCCCCCCCCCC1=C(O)C(=O)C=C(O)C1=O
remaining activity [2]: 99.6% (inactive)

COc1c(C)c2c(c(O)c1C/C=C(\C)CCC(=O)O)C(=O)OC2
inhibition [9]: -14.6%
score [10]: 0.55
rescue above control [11]: 6.21
cytochrome c release ratio [12]: 1.22
inhibition of aggregation [13]: 35%
glutamate uptake change [14]: -2.33%
aggregation suppression score [15]: 0.18
survival [1]: 0.167 (inactive)
remaining activity [2]: 113% (inactive)
SSMD [8]: -0.56
cell count [8]: 7660
plate-normalised HSF1 focus index [8]: 0.964 (inactive)

CC/C(=C(\c1ccccc1)c1ccc(OCCN(C)C)cc1)c1ccccc1
inhibition [9]: 22.9%
score [10]: -1.76
rescue above control [11]: 2.54
cytochrome c release ratio [12]: 2.67
inhibition of aggregation [13]: 58.9%
glutamate uptake change [14]: -4.23%
aggregation suppression score [15]: -0.635
period change [3]: 0.115 h (inactive)
survival [1]: 6.5 (inactive)
inhibition [4]: -5% (inactive) and -2% (inactive)
fluorescence ratio (interference) [5]: 1 (inactive) and 0.9 (inactive)
remaining activity [2]: 79.2% (inactive)
SSMD [8]: -8.19
cell count [8]: 3320
plate-normalised HSF1 focus index [8]: 0.591 (inactive)
outcome [6]: inactive

CN1C[C@H](C(=O)N[C@]2(C)O[C@@]3(O)[C@@H]4CCCN4C(=O)[C@H](Cc4ccccc4)N3C2=O)C[C@@H]2c3cccc4[nH]cc(c34)C[C@H]21
inhibition [9]: -12.1%
score [10]: 1.21
rescue above control [11]: 4.53
cytochrome c release ratio [12]: 1.48
inhibition of aggregation [13]: 29.7%
glutamate uptake change [14]: 15.4%
aggregation suppression score [15]: 1.29
period change [3]: 0.225 h (inactive)
survival [1]: 19.1 (inactive)
inhibition [4]: -3% (inactive)
fluorescence ratio (interference) [5]: 1 (inactive)
remaining activity [2]: 86.1% (inactive)
outcome [6]: inactive

O=C(O)c1cccnc1C(=O)O
inhibition [9]: -5.39%
score [10]: 1.95
rescue above control [11]: 5.37
cytochrome c release ratio [12]: 1.17
inhibition of aggregation [13]: 58.6%
glutamate uptake change [14]: -5.4%
aggregation suppression score [15]: 1.12
period change [3]: -0.235 h (inactive)
inhibition [4]: -2% (inactive)
fluorescence ratio (interference) [5]: 1 (inactive)
remaining activity [2]: 95.4% (inactive)
outcome [6]: inactive

O=c1cc(-c2ccc(O)cc2)oc2cc(O)cc(O)c12
inhibition [9]: 0.12%
score [10]: 1.67
rescue above control [11]: 2.14
cytochrome c release ratio [12]: 3.46
inhibition of aggregation [13]: -7.84%
glutamate uptake change [14]: -6.97%
aggregation suppression score [15]: 1.4
period change [3]: 0.02 h (inactive)
survival [1]: 17.8 (inactive)
inhibition [4]: -1% (inactive)
fluorescence ratio (interference) [5]: 1 (inactive)
remaining activity [2]: 107% (inactive)
AC50 [16]: 2350 nM (active)
outcome [6]: inactive

COc1cc(CNC(=O)CCCC/C=C/C(C)C)ccc1O
inhibition [9]: -19.2%
score [10]: 0.57
rescue above control [11]: 10.3
cytochrome c release ratio [12]: 1.29
inhibition of aggregation [13]: 71.9%
glutamate uptake change [14]: -9.59%
aggregation suppression score [15]: 0.5
survival [1]: 2.67 (inactive)
remaining activity [2]: 122% (inactive)
outcome [16]: inactive

CCCCOc1cc(CC2CNC(=O)N2)ccc1OC (centres undefined)
period change [3]: 0.115 h (inactive)
inhibition [4]: -2% (inactive)
fluorescence ratio (interference) [5]: 1 (inactive)
remaining activity [2]: 104% (inactive)
outcome [6]: inactive

NCCc1cnc[nH]1
inhibition [9]: -28.4%
score [10]: 1.16
rescue above control [11]: -5.3
cytochrome c release ratio [12]: 0.91
inhibition of aggregation [13]: 51.2%
glutamate uptake change [14]: -0.34%
aggregation suppression score [15]: 1.08
period change [3]: 0.14 h (inactive)
inhibition [4]: -3% (inactive)
fluorescence ratio (interference) [5]: 1 (inactive)
remaining activity [2]: 107% (inactive)
outcome [16]: inactive
outcome [6]: inactive

O=c1cc(-c2ccccc2)oc2cc(O)c(O)c(O)c12
remaining activity [2]: 119% (inactive)
